WT yeast gro inh = growth inhibition of WT yeast, mitochondrial fusion screen. AID 1362. 190,000 tested, 2.1% active. mitochondrial fusion phenotypic screen, WT strain. inhibition, % at 10 µM; in the data active means inhibition above about 58%; tested in S. cerevisiae
RAM network inh = blocks the yeast RAM network; S. cerevisiae dse1pr::URA3 reporter, 5-FOA growth OD615, 2 d; analog-sensitive cbk1-as2 kinase mutant strain; inhibition, % at 50 µM; 190,000 tested, 1.8% active; AID 868;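 active means inhibition above a set limit, 3 SD over mean compound inhibition, cut at about 8.4% in these data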;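 further: 0% = DMSO-only wells with no growth and 100% = 10 µM 1-NA-PP1 full growth; inhibition rescues growth on 5-FOA so higher OD means more RAM inhibition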
L major viab = inhibitors of Leishmania major promastigote growth; Leishmania major promastigotes, resazurin fluorescence viability; inhibition, % at 10 µM; 200,000 tested, 9% active; in the data active means inhibition above about 50%;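 further: promastigotes grown with compound for 44 hours at 28 °C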
CHOP inh = CHOP inhibition in unfolded protein response; CHO-K1 CHOP-promoter luciferase, tunicamycin-induced, 15-18 h; inhibition, % at 10 µM; 220,000 tested, 3.8% active;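 active means compounds that reduced the stress-induced luciferase reporter signal by more than about 70% of percent inhibition, limit read from the data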;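 further: 0% = tunicamycin plus vehicle and 100% = wells without tunicamycin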
RAM 5-FOA = restores 5-FOA growth of efflux-deficient yeast; 1,200 tested, under 10 active; shares compounds with RAM network inh; S. cerevisiae efflux-deficient reporter strain, 5-FOA growth OD615, 2 days; max inhibition, %; call rule not given here;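 further: plate controls were vehicle for no effect and reference inhibitor for full effect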
* hit, by the source's call; . = no result shown. Most compounds without a hit are left out; they make up all but 13% or so of the library.

SMILES | WT yeast gro inh | RAM network inh | L major viab | CHOP inh | RAM 5-FOA
Cc1cccc(COCC(Cc2ccccc2)N2CCN(C(=O)c3ccc(C(F)(F)F)cc3)CCC2=O)c1 (stereo unspecified) | 41.9 | 13.3* | 20.7 | 24.9 | 1.3
CC(=O)c1c(-c2ccccc2)c2cc(Cl)ccc2[nH]c1=O | 5.9 | 2.3 | 1.4 | 5.0 | .
CC(C)CSc1nc(N2CCOCC2)c2c(c1C#N)CC(C)(C)SC2 | 28.3 | 21.6* | 2.3 | 36.4 | 3.5
O=C(O)CCC(=O)NNC(=O)COc1ccc(Cl)cc1Cl | -18.0 | 2.4 | -1.0 | 24.9 | .
O=c1[nH]c(=S)[nH]c2sccc12 | -16.8 | -1.0 | -12.7 | 26.3 | .
COCCOC(=O)c1c(C)oc2ccc(OC(=O)c3c(OC)cccc3OC)cc12 | 42.6 | 12.4* | 22.4 | 20.8 | 1.2
CCCN1C(=O)/C(=C/c2ccc(C)s2)SC1=Nc1ccc(OC)cc1 | -3.2 | 20.7* | 2.7 | 15.7 | 2.5
Cc1ccc(S(=O)(=O)N2CCC(=O)N(C(COCc3cccc(C)c3)Cc3ccccc3)CC2)cc1 (stereo unspecified) | 6.6 | 13.7* | 36.4 | 23.9 | 2.5
COc1ccccc1CCC(=O)Nc1ccc(C)cc1Cl | -15.2 | 1.5 | 4.1 | -4.5 | .
COc1ccc(OC)c(NC(=O)COC(=O)Cc2ccc(-c3ccccc3)cc2)c1 | 33.7 | 13.6* | -1.2 | 32.4 | 2.8
O=C(NCCCn1ccnc1)c1noc2c1CCCC2 | 10.6 | 1.7 | -4.8 | -29.1 | .
COC(=O)c1c(CSc2ccc(C)c(C)c2)noc1C(=O)NCc1ccc(OC)cc1 | 6.7 | 12.1* | 0.9 | 44.7 | 1.9
COC(=O)/C(=C1/Oc2ccc(C(C)(C)C)cc2S1)C(F)(F)F | -19.9 | 3.4 | -9.4 | 29.8 | .
COc1ccc(CN2C(=O)c3ccccc3C(/C=N\OCc3ccc(C)cc3)C2=O)cc1 (stereo unspecified) | -11.6 | 13.6* | 36.9 | 6.2 | 4.1
COc1ccc(S(=O)(=O)NCc2ccccc2)cc1 | -30.1 | -0.5 | -7.2 | 8.1 | .
O=C(Nc1cccc(C(F)(F)F)c1)C1CCCCC1 | -7.1 | 21.8* | 9.9 | 50.8 | 0.5
Cc1ccc(/C=C/C(=O)Nc2ccc(Oc3ccccc3)cc2)o1 | 46.7 | 12.9* | 8.2 | 11.1 | 3.8
S=C(NCc1ccccc1Cl)Nc1ccccc1Cl | 46.2 | -0.5 | 11.1 | 17.0 | .
Cc1ccccc1-c1nc(P(=O)(c2ccccc2)c2ccccc2)c(N2CCOCC2)o1 | . | . | . | 10.8 | .
CCN(CC)C(=O)c1ccc(-c2nnc(OC)c3ccccc23)cc1 | . | . | . | 6.6 | .
Cc1ccc(-c2nn(-c3ccccc3)cc2/C=N/n2c(-c3cccs3)n[nH]c2=S)cc1 | . | . | . | 20.7 | .
CCOC(=O)c1cccc(NC(=O)Nc2ccc(OCC)cc2)c1 | 1.6 | 2.7 | -4.3 | -0.1 | .
CCOC(=O)C1CCCN(C(=O)Nc2c(-c3ccccc3)noc2C)C1 (stereo unspecified) | . | . | . | 1.3 | .
Cc1cc(C)nc(SCc2ccc(C(=O)N/N=C/c3ccncc3)cc2)n1 | 9.8 | 0.4 | 1.6 | -8.8 | .
COc1ccc(C(=O)Nc2cc(OC)c(Cl)cc2OC)cc1 | 2.7 | 11.4* | 3.2 | 4.1 | 2.8
SMILES | WT yeast gro inh | RAM network inh | L major viab | CHOP inh | RAM 5-FOA
COc1ccccc1C(=O)N1CCN(CCc2ccccc2)CC1 | -15.2 | 1.6 | -9.3 | 21.6 | .
CS(=O)(=O)N(Cc1ccccc1)c1ccc(C(=O)N2CCc3ccccc3C2)cc1 | -11.5 | 0.5 | 13.4 | -3.5 | .
O=C1CS/C(=N/N=C/c2ccco2)N1Cc1ccc(F)cc1 | . | . | . | 18.6 | .
COc1ccc(CN(C(=O)CSc2nnc(-c3ccc(F)cc3)o2)c2ccc(F)cc2)cc1 | 45.6 | 6.6 | -0.3 | 54.8 | .
COc1ccc(CC(=O)Nc2cc3oc4ccccc4c3cc2OC)cc1 | 23.9 | 12.0* | 6.3 | 16.9 | 3.2
O=C(c1sccc1Cl)N1CCN(Cc2ccc3c(c2)OCO3)CC1 | . | . | . | 31.3 | .
CN(C(=S)Nc1ccc(Oc2ccccc2)cc1)c1ccc(O)cc1 | 48.6 | 13.7* | 0.1 | 50.5 | 0.7
COc1ccc(/C=C/C(=O)c2c(O)c(OC)c3occc3c2OC)cc1 | 13.2 | 12.2* | 38.8 | -61.7 | 3.5
COc1ccc(-c2ccc(SCC(=O)NCc3ccc4c(c3)OCO4)nn2)cc1OC | -6.0 | 12.0* | 3.7 | -15.1 | 5.5
N#C/C(=C\c1cccc(Cl)c1)c1n[nH]c(Cn2cncn2)n1 | 9.5 | 1.1 | -8.2 | 5.5 | .
COc1ccc(/C=C/C(=O)Nc2ccncc2)cc1OC | -0.5 | 0.8 | 2.5 | -13.7 | .
CC(C)OCCCN1C=C2C(=O)C(C)(OC(=O)CCc3ccccc3)C(=O)C=C2C=C1c1ccc(C#N)cc1 (stereo unspecified) | . | . | . | 8.4 | .
Cc1ccc(S(=O)(=O)N(CCC(=O)Nc2ccc(OC(F)(F)F)cc2)c2ccccc2)cc1 | 41.5 | 16.0* | 94.7* | 83.0* | 2.1
CCCCN(C)C(=O)c1nc2ccccn2c1CN1CCN(C(=O)c2cccs2)CC1 | 5.9 | 1.5 | 3.5 | 8.6 | .

Assay outcomes from PubChem.
